High-throughput results: PubChem, several laboratories
This is one part of a sample in which hits are shown more often than they occur.
GluA2 TARP mod: GluA2-stargazin AMPA receptor complex modulation | O88602+P19491 | HEK293 GluA2+stargazin, membrane potential dye (FDSS), glutamate EC50; hits were called plate by plate, in both directions | calls only at 30 µM | 3.5% of 40,000 active;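 active = any of four per-well response measures lying three or more SD from its plate-wide compound average, in either direction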
GIRK2 activator: Activators of human GIRK2-containing channels | P48051 | HEK293 GIRK2/NPY4 cells, thallium flux fluorescence | activation (% efficacy), % for hits at 37.5 µM | 34,000 tested, under 10 active | AID 1259324;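 active = primary screen hit, no activity in plain HEK293 cells, and in GIRK2-only cells above 5% efficacy rising with concentration; inactive = the rest, including fluorescent compounds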;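 also: efficacy is normalized control-subtracted fluorescence 15 s after thallium addition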
Target sequence (P48051 whole entry, looked up): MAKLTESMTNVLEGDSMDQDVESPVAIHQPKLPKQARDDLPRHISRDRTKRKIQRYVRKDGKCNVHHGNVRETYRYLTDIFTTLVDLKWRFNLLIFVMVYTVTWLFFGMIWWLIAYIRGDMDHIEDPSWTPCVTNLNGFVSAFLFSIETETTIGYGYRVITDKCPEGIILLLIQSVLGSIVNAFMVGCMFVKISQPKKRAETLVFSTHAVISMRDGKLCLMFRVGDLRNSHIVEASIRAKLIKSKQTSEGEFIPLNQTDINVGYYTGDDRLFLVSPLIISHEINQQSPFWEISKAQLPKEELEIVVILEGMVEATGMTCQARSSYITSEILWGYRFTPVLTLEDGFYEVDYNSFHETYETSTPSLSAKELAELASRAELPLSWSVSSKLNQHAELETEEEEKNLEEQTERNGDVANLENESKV
Starred values were filed as active, the others as inactive; i = inactive; / = no result given; + = active, no number.

SMILES	GluA2 TARP mod	GIRK2 activator
CCN1CCN(C(=O)CCn2c(=S)[nH]c3ccccc3c2=O)CC1	i	/
CC(C)OCCCNC(=O)C(=O)Nc1c2c(nn1C(C)(C)C)CSC2	i	i
COc1ccccc1NC(=O)CN1CCC(c2nnc(-c3ccco3)o2)CC1	i	i
COc1ccc(SCC(=O)N(CCN(C)C)c2nc3c(F)cc(F)cc3s2)cc1	i	/
CCOC(=O)c1ccccc1NC(=O)CS(=O)(=O)c1ccc2c(c1)S(=O)(=O)N=CN2	i	/
CCCc1ccc(S(=O)(=O)N2CCN(CCn3nc(C)cc3C)CC2)cc1	i	i
O=C(CCCS(=O)(=O)c1ccccc1)Nc1nnc(-c2cccs2)o1	i	i
NC(=O)Cc1ccc(NC(=O)c2ccco2)cc1	i	i
CCOc1ccc(N2C(=O)/C(=C/c3ccc4c(c3)OCO4)SC2=S)cc1	i	/
COc1ccc(-c2c(C)nn3c(N4CCN(Cc5ccccc5)CC4)cc(C)nc23)cc1OC	+	i
O=C(CCSc1ccccc1)NCCC(O)c1cccs1 (stereo not given)	i	i
CC1=NN(c2ccccc2)C(=O)C1C(=O)c1sc(-c2ccccc2)nc1C (stereo not given)	i	i
C#CCn1c(=NC(=O)c2ccnn2CC)sc2cc(Cl)ccc21	/	i
CCc1nc2sc3c(c2c2nncn12)CCC3	+	i
O=C(Nc1nc(-c2ccc(-c3ccccc3)cc2)cs1)c1ccno1	i	i
COc1ccc(S(=O)(=O)Nc2ccc3c(c2)N(C(=O)C(C)(C)C)CC3)cc1	+	i
CN1CCN(c2ccc(-c3ccc(NC(=O)Nc4ccc(F)cc4)cc3)nn2)CC1	i	/
COc1ccccc1-c1nc(COC(=O)c2nnn(-c3ccc(C)cc3)c2C)c(C)o1	i	/
Cc1nn(C2CCS(=O)(=O)C2)c(C)c1CC(=O)Nc1ccc(F)c(Cl)c1 (stereo not given)	i	i
Cc1ccc(C(=O)Nc2ccc(Nc3nc(C)cc(N4CCCCC4)n3)cc2)cc1	+	/
C=CCCC(=O)NCC#CCN1CCc2ccccc2C1	i	i
COc1cc(-c2nnc(NC(=O)c3ccc(C(C)=O)cc3)o2)cc(OC)c1OC	+	/
COc1ccc2sc(=NC(C)=O)n(CCSC)c2c1	i	/
O=C(Nc1ccccc1F)c1cc2cc(Cl)ccc2oc1=O	i	i
COc1ccc(Nc2nnc(Cc3ccc(C)cc3)c(=O)[nH]2)cc1OC	i	i
SMILES	GluA2 TARP mod	GIRK2 activator
O=C(NCc1cccc2ccccc12)N(CCc1ccccc1)Cc1ccccn1	+	i
Cc1cc(C)c2c(n1)nn1c(NCCCN(C)C)cc(C)nc21	+	i
Cc1cccc2sc(N(CCN3CCOCC3)C(=O)c3ccc([N+](=O)[O-])s3)nc12	i	i
CCOc1ccccc1C(=O)NC1CC(=O)N(c2ccc(C)c(C)c2)C1 (stereo not given)	+	/
COc1nn(C)cc1C(=O)NCc1n[nH]c(=O)c2ccccc12	+	i
Cn1c(=O)c2cc(C(=O)Nc3cccc(S(N)(=O)=O)c3)sc2n(C)c1=O	+	i
Cc1ccc(C)c(S(=O)(=O)Nc2ccc(C(=O)NCCc3ccccc3)cc2)c1	i	/
COc1ccc(N(Cc2ccccc2)S(=O)(=O)c2ccc3nncn3c2)cc1	i	i
COc1cc(C(=O)Nc2cc3c4c(c2)CC(=O)N4CCC3)cc(OC)c1OC	i	i
CC(C)(C)c1ccc(S(=O)(=O)Nc2ccc3c(c2)N(C(=O)C2CC2)CC3)cc1	+	i
COc1ccc(NC(=O)CSc2nc3ccccc3nc2N2CCOCC2)cc1	i	i
COCCNC(=O)c1ccc(N2CCCCS2(=O)=O)cc1	i	i
COc1cccc(C(CNC(=O)COc2ccc(C)cc2)N2CCOCC2)c1 (stereo not given)	i	/
CCCCOc1ccccc1-n1c(C)cn2c3c(=O)n(C)c(=O)n(C)c3nc12	i	i
O=C(Nc1ccc(F)c(F)c1)c1ccc(=O)n(Cc2cccc(Cl)c2)c1	+	i
COc1ccc(S(=O)(=O)N(C)CCCC(=O)O)cc1N(C)S(=O)(=O)c1ccccc1	i	/
Cc1ccc(S(=O)(=O)N2CCCc3cc(NC(=O)c4ccccc4)ccc32)cc1	i	/
C=CCSc1ccnc2c1c(=O)n(C)c(=O)n2C	+	/
CCN1CCc2nc(N)sc2C1	+	i
CC(C)c1cccc(C(C)C)c1NC(=O)c1ccc(O)cc1	i	/
CSCCn1c(=NC(=O)c2ccn(C)n2)sc2cc3c(cc21)OCCO3	+	i
CSc1ncccc1C(=O)N1CCC(CNC(=O)C(=O)NC2CC2)CC1	i	i
COc1cc(/C=C/C(=O)N2CCCCCC2)ccc1OCc1ccccc1	i	i
COc1ccc(-c2ccc(=O)n(Cc3cc(C)ccc3C)n2)cc1	+	i
CC(C(=O)Nc1ccc(Br)cc1)N1C(=O)c2ccccc2S1(=O)=O (stereo not given)	i	i
SMILES	GluA2 TARP mod	GIRK2 activator
Cc1csc(-c2cc3ccc(OC(=O)CCCCl)cc3oc2=O)n1	+	/
COc1ccc(CCS(=O)(=O)NCC2CCN(C)CC2)cc1	i	i
CCN1CC(c2nc3ccccc3n2Cc2c(Cl)cccc2Cl)CC1=O (stereo not given)	+	/
O=C(c1cc2ccccc2oc1=O)N1CCC(Cn2cnc3ccccc32)CC1	i	i
O=C1Nc2ccccc2Oc2ccc(NS(=O)(=O)C3CCCCC3)cc21	+	/
Cc1nc2ccc(NC(=O)c3cccc(S(=O)(=O)C(C)C)c3)cc2s1	i	i
CCCC(=O)NCc1cc(-c2nn(C)c(=O)c3ccccc23)ccc1OC	i	/
Cc1ccc(NC(=O)c2ccc(=O)n(Cc3cccc(Cl)c3)c2)cc1C	i	i
O=C(COc1ccc(C(=O)c2ccccc2)cc1)NCCn1nc(-c2ccc(Cl)cc2)ccc1=O	+	i
NC(=O)CSc1nc(-c2ccccc2)c(NC(=O)CCc2ccccc2)s1	+	i
CC(=O)Nc1ccc(NC(=O)Cn2cc(-c3ccccc3C)c(N3CCOCC3)n2)cc1	/	i
COc1ccc(NC(=O)c2ccc(=O)n(CC(=O)Nc3ccc(OC)c(OC)c3)n2)cc1	i	i
O=C(Nc1cccc(N2CCCC2=O)c1)c1ccc2c(c1)OCO2	i	/
COc1ccc(OC)c(S(=O)(=O)Nc2ccc(-c3cn4ccccc4n3)cc2)c1	i	/
O=C(NCc1ccsc1)c1ccc(Br)cc1	i	i
COc1ccc(C)cc1NC(=O)c1ccc(=O)n(Cc2cc(C)ccc2C)c1	i	i
COc1ccc(-c2csc(SCc3ccc(C(=O)N4CCCC4)o3)n2)cc1OC	i	i
Cc1nc(NCCNC(=O)c2ncccn2)cc(N2CCOCC2)n1	+	i
